TIM10 inh – growth inhibitors of TIM10 yeast strain; inhibition, % at 10 µM; AID 463195; actives 1.4% (n = 330,000); S. cerevisiae TIM10 strain growth, BacTiter-Glo luminescence, 24 h;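 active = inhibition of 40% or more at the single tested concentration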;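 note: wild-type TIM10 isogenic control strain grown at permissive 25 °C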
tim10-1 inh – growth inhibitors of tim10-1 mutant yeast; S. cerevisiae tim10-1 ts strain growth, BacTiter-Glo, 24 h; inhibition, % at 20 µM; actives 2.2% (n = 330,000); AID 463190;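 active = inhibition of at least 40%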;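 note: mutant grown at 25 °C; 0% = DMSO wells with yeast and 100% = wells holding no yeast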
SKKanGAS inh – SKKanGAS growth inhibition | S. pyogenes SKKanGAS, kanamycin growth, BacTiter-Glo, 6 h | inhibition, % at 7.5 µM | actives 1.3% (n = 300,000) | AID 1662;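 active = mean replicate score, as percent of positive control median, at least 50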;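 note: strain carries kanamycin resistance gene driven by streptokinase promoter and grows in 40 µg/ml kanamycin; loss of luminescence reflects streptokinase promoter inhibition or plain growth inhibition; 0% = median of DMSO wells and 100% = positive control at its reference dose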
NLRP3 yeast inh – NALP3 inhibition in yeast | Yeast reconstituted NLRP3/ASC/caspase-1, beta-gal luminescence, 24 h | actives 0.39% (n = 330,000) | inhibition, % at 10 µM;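 active = inhibition of 50% or more; inactive = inhibition below 50%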;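 note: plate controls were induced DMSO wells for no effect and uninduced yeast grown without galactose for full effect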
tim23-1 inh – tim23-1 yeast growth inhibition; S. cerevisiae tim23-1 growth, BacTiter-Glo luminescence, 24 h; inhibition, % at 20 µM; actives 1.3% (n = 330,000); AID 463212;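 active = growth inhibition of the mutant yeast at or above 50%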;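 note: temperature-sensitive mutant grown at 25 °C; plate controls were DMSO-treated mutant yeast for no effect and medium wells lacking yeast for full effect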
tim10-1 confirm – confirmation of tim10-1 mutant yeast growth inhibitors; actives 56% (n = 7,400); inhibition, % at 20 µM; S. cerevisiae tim10-1 ts strain growth, BacTiter-Glo, 24 h; shares compounds with tim10-1 inh;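 active = inhibition of yeast growth at or above a set limit in either of two repeat tests at 20 µM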;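 note: tim10-1 mutant grown at permissive 25 °C to find synthetic lethal compounds; 0% = DMSO yeast wells and 100% = medium wells without yeast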
tim10 confirm – confirmation of TIM10 yeast growth inhibitors; shares compounds with TIM10 inh; S. cerevisiae tim10 strain growth, BacTiter-Glo luminescence, 24 h; inhibition, % at 10 µM; actives 63% (n = 4,600);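 active = inhibition of yeast growth at or above a set limit in either of two replicates at 10 µM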;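 note: this counterscreen used the strain with wild-type TIM10; 0% = yeast with DMSO and 100% = medium wells lacking yeast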
Active calls of the source: *; / = no result given. Only some compounds are listed: those with a hit (about 4.6% of all), similar ones and a draw of the others.

SMILES | TIM10 inh | tim10-1 inh | SKKanGAS inh | NLRP3 yeast inh | tim23-1 inh | tim10-1 confirm | tim10 confirm
Cc1ccc(N=CC2=C(O)CC(C)(C)CC2=O)nc1 | -3 | 8 | -2 | 10 | 1 | / | /
Cc1cccc(C2=NN(c3ccc(Br)cc3)[C@@H](C(=O)N3CCOC3=O)[C@@H]2c2ccc(Cl)cc2)c1 | 10 | 18 | / | / | 40 | / | /
O=C(NN=C1c2ccccc2-c2ccccc21)c1ccccn1 | 48* | 41* | -14 | 15 | 20 | 25 | 39*
COc1ccc(-c2oc3ccccc3c(=O)c2OCC(=O)O)cc1 | -6 | -1 | -9 | 16 | 13 | / | /
CCc1ccc(NCc2cc3c(C)nn(-c4ccccc4)c3[nH]c2=O)cc1 | 10 | 13 | 7 | 13 | 14 | / | /
CC(C)c1ccccc1NC(=S)NN(Cc1ccccc1)c1ccccc1 | 52* | 46* | 26 | 4 | 34 | 32* | 29*
Cc1cc(C)c2c(n1)sc1c(N3CCCCC3)ncnc12 | 15 | 20 | 1 | 17 | 31 | / | /
O=C(CSc1nc(O)cc(=O)[nH]1)N1c2ccccc2Sc2ccccc21 | -1 | -9 | 12 | 4 | 16 | / | /
CN(C)/C=C(/C(=O)c1ccccc1)n1cncn1 | 12 | 0 | 2 | 11 | 7 | / | /
Cc1nnc(Nc2ccccn2)c2ccccc12 | 85* | 66* | -15 | 32 | 46 | 71* | 83*
Cc1ccc(-n2c(SCC3CNC(=O)O3)nnc2-c2ccccc2)cc1C (configuration not stated) | 16 | 16 | 0 | 7 | 13 | / | /
COc1cc(C(=O)Oc2ccc3ccc(O)cc3c2)cc(OC)c1OC | 42* | 47* | 7 | -5 | 44 | 32* | 39*
O=C(c1cc2ccccc2oc1=O)N1CCN(S(=O)(=O)c2ccccc2)CC1 | 11 | 9 | -3 | -14 | 20 | / | /
Cc1ccc(NC(=O)c2cccc(-n3cnnn3)c2)cc1Cl | -1 | 1 | / | 12 | -6 | / | /
CCc1cccc2c(C(=O)COC(=O)c3ccc([N+](=O)[O-])s3)c[nH]c12 | 74* | 64* | 100* | 47 | -93 | 23 | 76*
Cc1cccc(/C=C/C(=O)c2ccc(NC3=NCCCS3)cc2)c1 | 66* | 54* | / | 28 | 1 | 50* | 59*
O=C(NC(=S)Nc1nc2c(s1)CSc1ccccc1-2)c1ccccc1 | 44* | 48* | 38 | 35 | 45 | 19 | 30*
Cc1ccc(-c2cc(C(=O)N3CCN(c4ncccn4)CC3)c3ccccc3n2)cc1 | 44* | 45* | 10 | 5 | 30 | 22 | 11
Cc1ccccc1S(=O)(=O)c1c(C)cc(C)n(C(C)C)c1=O | 52* | 41* | 4 | -15 | 41 | 34* | -30
CN(CCCNC(=O)c1cc2c(Cl)nc3ccccc3c2s1)Cc1ccccc1 | 43* | 53* | 9 | 29 | 11 | 41* | 44*
Cc1ccc(OC(C)C(=O)N2CC(=O)Nc3ccccc32)cc1 (configuration not stated) | -10 | -1 | -12 | -3 | 1 | / | /
COCC(C)n1c(C)cc(C(=O)COC(=O)C2=NN(c3ccccc3)C(=O)CC2)c1C (configuration not stated) | 19 | 27 | -2 | 5 | 23 | / | /
CCOc1cc(-c2cc(-c3ccc(C)o3)nc(N)c2C#N)ccc1O | 43* | 40 | 16 | 6 | 31 | / | 21
O=c1cc(-c2ccccc2)n(S(=O)(=O)c2ccc3ccccc3c2)o1 | 64* | 42* | -5 | -4 | 21 | 37* | 44*
C=CC[C@]12CC=CC(=O)[C@@]1(O)O[C@H](c1ccc(OC)c(OC)c1)[C@H]2C | 42* | 50* | 0 | 21 | 47 | 38* | 43*
O=C(CNC(=O)c1ccco1)NCC(=O)OCC(=O)c1ccc(Cl)c([N+](=O)[O-])c1 | -3 | -8 | 1 | 0 | 1 | / | /
CCOC(=O)CC(NC(=O)CCc1c(C)nc2ncnn2c1C)c1ccc(OC(C)C)cc1 (configuration not stated) | 7 | 11 | -3 | 8 | 8 | / | /

Screens deposited in PubChem by several laboratories.
